Only some compounds are listed: those with a hit (about 11% of all), similar ones and a draw of the others.
HP1b binding inh: HP1-beta chromodomain-methylated histone interaction inhibition. AlphaScreen HP1-beta / biotin-H3K9me3 peptide binding. P83916. 0.56% of 390,000 active. Potency, µM (titrated, usually from 114 µM), without a hit: top-dose activity change, negative = inhibition, usual class: inhibitors; further: nearly all actives have a fitted effect of over 70% in size
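AlphaScreen: HP1-beta (50 nM) preformed 30 min with biotin-H3(1-18)K9me3 peptide (50 nM) in PBS pH 7.4, 0.01% Tween-20. Compound added for 30 min at RT, then streptavidin donor/nickel chelate acceptor beads (10 ug/mL) for 30 min.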
JMJD2A Tudor inh: blocks the human JMJD2A Tudor domain; AlphaScreen JMJD2A-Tudor / H3K4me3 peptide binding; O75164; Potency, µM (doses to about 114 µM), inactives show at the top dose activity change, negative = inhibition, most hits filed as inhibitors; 4.4% of 390,000 active; further: on the % scale 0 is the no-effect control and ±100 the full control effect; nearly all actives have a fitted effect of over 50% in size
VDR inhibitor: vitamin D3 receptor (human) inhibition; P11473; VDR-SRC2-3 peptide fluorescence polarization, 2 h; Potency, µM, for the others: max response, negative = inhibition, most hits filed as inhibitors; AID 504847; 0.93% of 400,000 active; further: on the % scale 0 is the no-effect control and ±100 the full control effect
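Fluorescence polarization assay of small-molecule disruption of VDR binding to coregulator peptide SRC2-3. Compounds and controls pin-transferred, then read after 2 h incubation at ambient room temperature.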
PLK1 PBD block: inhibitors of human PLK1 polo-box domain binding | P53350 | Plk1 PBD binding of FITC phosphopeptide, fluorescence polarization | Potency, µM, for inactives: max response, negative = inhibition, hits mostly inhibitors | 2.8% of 360,000 active; further: series mostly up to about 57 µM; on the % scale 0 is the no-effect control and ±100 the full control effect; nearly all actives have a fitted effect of over 65% in size
Target sequence (P53350 whole entry, looked up, the tested form may be a part): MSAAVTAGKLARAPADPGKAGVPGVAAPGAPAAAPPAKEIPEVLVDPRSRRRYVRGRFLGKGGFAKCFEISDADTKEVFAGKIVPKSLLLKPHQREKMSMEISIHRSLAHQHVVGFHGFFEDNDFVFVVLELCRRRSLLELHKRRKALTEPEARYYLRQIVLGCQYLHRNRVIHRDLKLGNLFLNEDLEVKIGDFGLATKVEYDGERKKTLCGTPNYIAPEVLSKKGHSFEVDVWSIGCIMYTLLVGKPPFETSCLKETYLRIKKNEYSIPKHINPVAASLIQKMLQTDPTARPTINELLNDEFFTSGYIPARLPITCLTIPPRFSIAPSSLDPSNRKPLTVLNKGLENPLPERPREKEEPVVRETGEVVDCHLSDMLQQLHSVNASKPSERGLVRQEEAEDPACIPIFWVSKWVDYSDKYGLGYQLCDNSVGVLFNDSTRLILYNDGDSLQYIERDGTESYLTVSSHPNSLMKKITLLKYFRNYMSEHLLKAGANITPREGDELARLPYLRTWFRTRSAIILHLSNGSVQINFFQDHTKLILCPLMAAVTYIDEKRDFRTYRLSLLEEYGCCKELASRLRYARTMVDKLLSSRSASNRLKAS
G9a inh: inhibitors of human histone lysine methyltransferase G9a; G9a H3K9 monomethylation, AlphaScreen, 2 h; Q96KQ7; AID 504332; 8.8% of 350,000 active; Potency, µM (titrated, usually from 102 µM), for inactives: at the highest dose activity, negative = inhibition, most hits filed as inhibitors; further: on the % scale 0 is the no-effect control and ±100 the full control effect; nearly all actives have a fitted effect of over 75% in size
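G9a (20 nM) was preincubated 15 min with compound, then reacted 2 h at room temperature with 500 nM biotin-H3K9 peptide and 20 µM SAM. Monomethyl-H3K9 detected by AlphaScreen using anti-H3K9me1 antibody.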
BAZ2B inh: blocks human BAZ2B; Potency, µM (highest dose often 114 µM), inactives show top-dose activity change, negative = inhibition, usual class: inhibitors; AlphaScreen BAZ2B-H3K14Ac peptide displacement; AID 504333; 4.4% of 360,000 active; further: on the % scale 0 is the no-effect control and ±100 the full control effect; nearly all actives have a fitted effect of over 60% in size
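AlphaScreen displacement: compounds (up to 110uM) incubated 30 min at room temperature with a preformed 50 nM BAZ2B/50 nM biotinylated H3K14Ac peptide complex in PBS pH 7.4 with Tween-20. Donor and acceptor beads at 10 ug/mL final added, 20 min light-protected before reading.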
Active calls of the source: *; ! = not confirmed by another sample; [ ] = remark or other dose. The call rests on the fitted dose curve; in most records, active means well fitted curve in the direction sought with a large enough effect; inconclusive means small, poorly fitted or top-dose-only effect, or another doubt; inactive means no such curve, though single readings can be large; an effect the other way counts as inactive or inconclusive. Potency means the concentration at half of the fitted maximal effect.

Screening C[C@@H](C(=O)NCc1ccco1)N1C(=O)N2CCc3c([nH]c4ccccc34)[C@@]2(C)C1=O returned HP1b binding inh -13.0%, JMJD2A Tudor inh -28.6%, VDR inhibitor inconclusive, PLK1 PBD block -10.3%, G9a inh inconclusive and BAZ2B inh 50.1µM*.
For COc1cc(N=Nc2c(O)c3ccccc3[nH]c2=O)c(OC)cc1N=Nc1ccccc1 the results were HP1b binding inh inconclusive, JMJD2A Tudor inh inconclusive, VDR inhibitor 11.3%, PLK1 PBD block -1.6%, G9a inh 44.7µM* and BAZ2B inh inconclusive.
Screening CC[C@@]1(C(=O)OC)N[C@H](CN(C)C(=O)c2ccc(C)cc2)[C@@H]2C(=O)N(Cc3ccccc3)C(=O)[C@@H]21 returned HP1b binding inh 20.4%, JMJD2A Tudor inh -9.4%, VDR inhibitor -10.5% and PLK1 PBD block -15.6%.
Screening Cc1c(C(=O)N2CCOCC2)c(S(=O)(=O)Nc2ccc(Br)cc2F)c(C)n1C returned HP1b binding inh -5.1%, JMJD2A Tudor inh 17.8µM*, VDR inhibitor inconclusive, PLK1 PBD block 26.7µM*, G9a inh 3.0% and BAZ2B inh -15.7%[57.1 µM].
Screening CCOc1cc(NC(=S)NCCCN2CCOCC2)c(OCC)cc1NC(=O)CC(C)C returned HP1b binding inh 25.2%, JMJD2A Tudor inh -8.9%, VDR inhibitor 8.4%, PLK1 PBD block 0.2%, G9a inh -2.7%[59 µM] and BAZ2B inh 5.9%.
`Cc1ccc(/C=C2/SC(=S)N(C3CCCCC3)C2=O)o1` gave HP1b binding inh -13.6%[57 µM], JMJD2A Tudor inh -31.7%, VDR inhibitor -6.9%, PLK1 PBD block inconclusive, G9a inh 39.8µM* and BAZ2B inh inconclusive.
For COc1ccc2cc(C)c3nnc(SCC(=O)Nc4cc(OC)c(OC)cc4C(=O)O)n3c2c1 the results were HP1b binding inh 15.8%, JMJD2A Tudor inh -24.5%, VDR inhibitor 8.8%, PLK1 PBD block inconclusive, G9a inh 39.8µM* and BAZ2B inh -22.2%.
CCCC(=O)NC(C)C(c1cccs1)N1CCN(C)CC1 (stereo not given) was read as HP1b binding inh 9.7%, JMJD2A Tudor inh -14.1%, VDR inhibitor 13.0%, PLK1 PBD block -5.5%, G9a inh 10.6%[59 µM] and BAZ2B inh 5.2%.
CCn1c(COc2ccc(Cl)cc2)nnc1SCc1nc2ccccc2[nH]1 was read as HP1b binding inh 26.1%, JMJD2A Tudor inh -21.6%, VDR inhibitor 23.8%, PLK1 PBD block -4.2% and BAZ2B inh -8.9%.
O=C(O)c1cccc(Cn2c(Cl)c(/C=N/NC(=O)c3cc4ccccc4cc3O)sc2=O)c1 was read as HP1b binding inh inconclusive, JMJD2A Tudor inh 79.4µM*, VDR inhibitor inconclusive, PLK1 PBD block 26.7µM*, G9a inh 10µM* and BAZ2B inh 25.1µM*.
Cc1ccc(C)c(CNC(=O)c2ccc3c(c2)nc2n3CCCCC2)c1 was read as HP1b binding inh 30.0%[57 µM], JMJD2A Tudor inh -1.3%, VDR inhibitor 2.4%, G9a inh -20.8%[59 µM] and BAZ2B inh -3.4%.
COc1ccc(CCN(C)CCc2ccc(OC)c(OC)c2)cc1OC was read as HP1b binding inh 28.4%, JMJD2A Tudor inh -13.7%, VDR inhibitor 4.9%, PLK1 PBD block -17.7% and G9a inh 15.8µM*.
Screening COc1ccc2cc(C3(C)NC(=O)N(CC(=O)Nc4c(C)n(C)n(-c5ccccc5)c4=O)C3=O)ccc2c1 (stereo not given) returned HP1b binding inh 23.0%, JMJD2A Tudor inh -8.7%, VDR inhibitor 15.9%, PLK1 PBD block -0.7%, G9a inh 35.8%[59 µM] and BAZ2B inh -26.2%.
Screening CCCn1c(=O)c2[nH]c(-c3ccc(S(=O)(=O)O)cc3)nc2n(CCC)c1=O returned HP1b binding inh 19.9%, JMJD2A Tudor inh -30.3%, VDR inhibitor -15.9%, PLK1 PBD block -14.7%, G9a inh 21.2µM*! and BAZ2B inh -34.4%.
COc1ccccc1OCC(=O)NCCC1=CCCCC1 was read as HP1b binding inh 43.8%, JMJD2A Tudor inh 4.9%, VDR inhibitor -6.4%, PLK1 PBD block -0.6%, G9a inh 13.2%[59 µM] and BAZ2B inh 8.1%.
For COc1cc2nc(Nc3ccc(C)c(C)c3)nc(N)c2cc1OC the results were HP1b binding inh 6.9%, JMJD2A Tudor inh inconclusive, VDR inhibitor 4.8%, PLK1 PBD block 1.3%, G9a inh -7.9% and BAZ2B inh inconclusive.
CCNC(=O)Nc1ccc(-n2nc(C)c(C(=O)OCC)c2C)nc1 was read as HP1b binding inh 0.2%, JMJD2A Tudor inh 20µM*, VDR inhibitor -23.0%, PLK1 PBD block 15µM*, G9a inh -0.9% and BAZ2B inh -21.0%.
For O=C(CCS(=O)(=O)c1ccccc1)Nc1nc(-c2ccccn2)cs1 the results were HP1b binding inh 29.9%, JMJD2A Tudor inh 89.1µM*, VDR inhibitor -10.5% and PLK1 PBD block -16.8%.
O=C(c1cccc(C(F)(F)F)c1)N1CCc2c([nH]c3ccccc23)C1C(F)(F)F (stereo not given) was read as HP1b binding inh 23.1%, JMJD2A Tudor inh -28.9%, VDR inhibitor 0.4%, PLK1 PBD block -4.6%, G9a inh -0.8% and BAZ2B inh -22.1%.
`CC1(C(=O)O)NCCc2cc(O)c(O)cc21` (stereo not given) gave VDR inhibitor -13.2% and G9a inh 17.8µM*.
Screening CCOc1ccccc1NC(=O)CCc1c(C)nc2cc(-c3ccccc3)nn2c1C returned HP1b binding inh 34.3%, JMJD2A Tudor inh 7.7%, VDR inhibitor -3.1%, G9a inh -5.0%[59 µM] and BAZ2B inh -1.2%.
For COc1cc(CCNC(C)=O)c(C(=O)/C=C/c2cccc(OC)c2OC)cc1OC the results were VDR inhibitor -5.8%.
For O=C(O)COc1ccc(/C=N/NC(=O)Cc2ccc(Cl)cc2)cc1 the results were HP1b binding inh 27.5%, JMJD2A Tudor inh -14.1%, VDR inhibitor 19.6%, PLK1 PBD block -11.5%, G9a inh -9.3% and BAZ2B inh -37.3%.
For COCCNCCCCSc1ccc(Cl)cc1 the results were HP1b binding inh -35.0%, JMJD2A Tudor inh 8.91µM*, VDR inhibitor -6.9%, PLK1 PBD block -19.6% and BAZ2B inh 56.2µM*.
O=C(/C=C/c1ccco1)NCC1(c2ccccc2)CCCC1 was read as HP1b binding inh 17.2%, JMJD2A Tudor inh -3.7%, VDR inhibitor -6.5%, PLK1 PBD block -3.9%, G9a inh 11.2µM* and BAZ2B inh -28.3%.
For CCN1/C(=C/c2ccc3cc(C)ccc3[n+]2CC)Sc2ccc3sccc3c21 the results were HP1b binding inh inconclusive, JMJD2A Tudor inh inconclusive, VDR inhibitor -16.5% and PLK1 PBD block inconclusive.
`CC1CCC(Nc2nc3c(-c4ccc(Cl)cc4)nnn3c3ccccc23)CC1` (stereo not given) gave HP1b binding inh 85.8%, JMJD2A Tudor inh 25.5%, VDR inhibitor -8.0%, G9a inh 20.1%[59 µM] and BAZ2B inh 26.8%.

Screening results from PubChem.
